Laboratory results as given in the supplement of paper PMC6555819.

What was measured:
Test in all cases: PBM binding z-score (relative to random genomic background probes); higher = stronger binding; sequences stand for … in GC…GCGATTGACAGCGTAGAATGAAGG
[1] = test system: FXR:RXRa (NR concentration 270 nM, RXRa partner concentration 90 nM)
How it was run: (§1)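 On custom Agilent 4×180K arrays, double-stranded probes with 34-nt variable regions carried direct-repeat seeds, single-nucleotide variants, half-site ablations or random human genomic background. Ligand-free nuclear receptor dimers were applied for 1 h, and binding was read with antibodies against each partner (one per run). Binding z-scores come from regression-normalized fluorescence, with the random background probes as reference.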

[2] = test system: LXRa:RXRa (NR concentration 270 nM, RXRa partner concentration 90 nM)
How it was run: as §1

[3] = test system: LXRa homodimer (NR concentration 270 nM)
How it was run: as §1

[4] = test system: LXRb:RXRa (NR concentration 270 nM, RXRa partner concentration 90 nM)
How it was run: as §1

[5] = test system: LXRb homodimer (NR concentration 270 nM)
How it was run: as §1

[6] = test system: PPARa:RXRa (NR concentration 270 nM, RXRa partner concentration 90 nM)
How it was run: as §1

[7] = test system: PPARg:RXRa (NR concentration 180 nM, RXRa partner concentration 90 nM)
How it was run: as §1

[8] = test system: PPARg:RXRa 270nM:90nM, anti-RXR (NR concentration 270 nM, RXRa partner concentration 90 nM)
How it was run: as §1

[9] = test system: PPARg:RXRa 30nM:10nM, anti-RXR (NR concentration 30 nM, RXRa partner concentration 10 nM)
How it was run: as §1

[10] = test system: PPARg:RXRa 90nM:30nM, anti-RXR (NR concentration 90 nM, RXRa partner concentration 30 nM)
How it was run: as §1

[11] = test system: PPARg:RXRa DBDmut IVT, anti-RXR (DBD mutation: RXRa K156A/R161A, NR concentration 270 nM, RXRa partner concentration 90 nM)
How it was run: as §1

[12] = test system: PPARg:RXRa IVT, anti-PPARg (NR concentration 270 nM, RXRa partner concentration 90 nM)
How it was run: as §1

[13] = test system: PPARg DBDmut:RXRa IVT, anti-PPARg (DBD mutation: PPARg1 K132A/R137A, NR concentration 270 nM, RXRa partner concentration 90 nM)
How it was run: as §1

[14] = test system: PPARg DBDmut IVT, anti-PPARg (DBD mutation: PPARg1 K132A/R137A, NR concentration 270 nM)
How it was run: as §1

[15] = test system: PPARg homodimer (NR concentration 180 nM)
How it was run: as §1

[16] = test system: PXR:RXRa (NR concentration 270 nM, RXRa partner concentration 90 nM)
How it was run: as §1

[17] = test system: PXR homodimer (NR concentration 270 nM)
How it was run: as §1

[18] = test system: RARa:RXR (NR concentration 270 nM, RXRa partner concentration 90 nM)
How it was run: as §1

[19] = test system: RARa homodimer (NR concentration 270 nM)
How it was run: as §1

[20] = test system: RARb:RXRa (NR concentration 270 nM, RXRa partner concentration 90 nM)
How it was run: as §1

Sequence	PBM binding z-score [1]	PBM binding z-score [2]	PBM binding z-score [3]	PBM binding z-score [4]	PBM binding z-score [5]	PBM binding z-score [6]	PBM binding z-score [7]	PBM binding z-score [8]	PBM binding z-score [9]	PBM binding z-score [10]	PBM binding z-score [11]	PBM binding z-score [12]	PBM binding z-score [13]	PBM binding z-score [14]	PBM binding z-score [15]	PBM binding z-score [16]	PBM binding z-score [17]	PBM binding z-score [18]	PBM binding z-score [19]	PBM binding z-score [20]
AGAATGAGGTTACCAAAAATCAGGGAAACGCTTG	1.63	2.73	-0.193	1.54	-0.426	3.2	2.49	2.98	0.857	2.25	4.5	3.48	1.31	0.817	0.553	1.04	-0.0178	1.76	0.389	2.08
CAAACTTGGTCAAGGTCAAAGTCGGTTTGTGCCA	4.61	4.38	2.94	3.8	0.689	4.46	2.73	3.77	1	2.73	2.24	3.79	0.249	1.03	1.86	4.45	1.54	4.15	0.201	4.12
TCTCGGAGGAAACGAAGGTCAGAGCTTTCCAGAG	0.418	0.556	-0.0873	1.02	-1.15	1.72	-0.151	1.19	1.74	1.39	0.867	-0.0763	-1.61	-1.24	0.766	0.848	-0.378	1.7	-0.763	2.03
AGTCAATGTTCATCTAGGTAACGTAAGATATGCT	-0.0895	-0.35	-0.229	-0.0742	-0.311	0.296	0.881	-0.0872	-0.0799	-0.00272	0.56	1.85	1.15	0.949	-0.656	-0.196	0.00127	-0.13	0.181	0.152
TCGAATAGGTTAGTCGGGGCATTCAGCCAACATA	0.693	0.608	-0.0621	1.02	-0.284	1.29	0.133	1.54	2.74	1.94	2.05	0.81	-0.355	-0.412	0.278	0.59	0.0716	0.628	-0.516	1.06
CCTACTGGGCCAAAGGTCATGGATTCCAATGCTC	5.14	5.37	2.61	5.06	0.296	6.56	12	9.45	10.3	10.5	5.34	6.68	-0.19	-0.578	2.93	5.44	0.496	6.58	0.489	4.92
CCTTACGGGTCACTCCAGGTGATAGCATCGGAGT	5.24	5.98	0.158	3.34	-0.0681	4.26	3.57	3.66	1.31	2.64	2.72	3.72	-0.0866	-0.18	1.04	3.75	0.145	3.53	0.42	3.51
TCGAGTAGGTTACCAATGGTGCATTCAGCTTTCT	-0.236	1.22	-0.491	0.425	-1.1	0.801	0.0197	1.1	0.784	1.06	3.28	2.62	-0.362	-0.313	-0.186	-0.18	-0.657	0.145	-1.04	0.684
CCAGACACGTGAAAGGTAACTCAGTCTGGTACGC	-0.513	-0.178	-0.428	0.0481	-0.283	0.287	0.636	0.0199	-0.466	-0.253	-0.261	-0.369	-0.212	-0.126	-0.0268	-0.338	-0.312	-0.206	0.0098	0.231
CCTTACGGGACAAGGTTATAGCACGGGTGGTACG	0.441	0.693	-0.25	0.134	-0.233	1.02	1.08	0.756	0.00492	0.323	-0.648	0.0765	-0.507	-0.996	0.819	0.699	0.148	1.01	0.441	0.996
AGAACGAGGGCATGCTGAGTTGATAGCAGAGTAG	0.426	0.131	-0.52	-0.164	-1.15	1.12	0.939	0.666	0.00172	0.416	2.87	1.99	0.0501	-0.0747	-0.0685	1.14	0.117	0.374	-0.883	1.89
GCTCGGAGGACGAGGTCAGAGCTTTGTCCGTAGA	1.88	1.6	-0.0578	1.38	-1.38	2.9	0.449	1.04	-0.495	0.269	-0.0575	0.506	-0.927	-1.57	0.162	2.57	0.107	2.7	-1.37	2.92
CCGACCGGGGCAAGGTTACCATAACGCACAGCCA	0.591	1.02	-0.0287	0.604	-0.88	1.3	1.3	1.18	-0.0517	0.495	0.434	0.22	-0.24	-0.801	0.684	0.376	-0.0438	1.28	0.236	1.97
TTGCCTAGGTCAGATCGGGCCAGTATACGCTATA	2.67	1.04	-0.621	0.692	-0.831	1.51	0.532	0.852	-0.179	0.0126	0.589	1.07	-1.83	-1.18	0.162	1.47	-0.653	1.46	-0.953	3.07
GCTAGTTGGTCAGTTAAAGGTCACACACCGGTCG	3.58	4.58	5.75	3.98	0.905	4.23	3.18	5.17	3.67	4.95	1.33	2.95	0.429	0.266	5.59	4.98	1.44	6.18	2.99	4.13
CCTATTAGTTGACCATAAGGGCAACCGCAGCTCG	1.1	0.581	0.369	0.306	0.642	0.449	0.36	0.368	-0.191	0.0579	0.361	0.808	0.402	0.299	0.816	0.705	1.05	0.896	1.78	1.54
ATCTCTAGGTAACCAAGTTCAATGAATGCCGAAC	0.814	1.63	1.7	1.34	1.25	1.76	1.26	1.15	0.497	0.824	3.3	3.19	0.675	1.22	1.22	2.72	3.6	1.33	1.18	1.43
CGTCCAAGGTGAGAGAGGTCAGTGAATGCCGAGT	2.18	2.18	0.878	2.05	-0.732	3.11	1	1.7	0.115	1.07	2.16	2.49	-1.39	-1.25	2.8	3.75	2.87	3.54	0.726	3.46
AGAATGAGGTTGTACGTAGATCAGGGAAGAAAGT	-0.0554	0.156	0.00374	0.364	0.0497	0.574	0.188	0.124	0.21	0.207	-0.0167	0.566	0.8	0.199	0.226	0.252	0.629	0.411	0.476	0.142
CCTACTGGGCCAAAGGTCATTGTTTCCAATGCTC	4.79	5.08	4.83	4.72	1.37	6.74	11.7	10.6	10.6	11.3	5.12	6.92	2.88	1.37	5.48	5.37	1.86	6.23	1.11	4.16
CAAACTAGGGCAAAGGTCAAAGTCGAGCCAACCA	7.07	6.32	4.3	6.01	1.82	7.48	13.2	10.9	12.2	12.5	7.98	8.53	3.73	2.63	4.12	5.98	1.29	7.53	1.54	5.15
GCGACTGGGGCAAAGCAGGTTACCATCAGGTTGG	0.219	0.0244	-0.624	0.0908	-1.13	1.24	0.987	1.13	-0.557	0.405	3.88	3.6	-0.221	-0.906	0.147	0.343	-0.136	0.899	-1.19	0.889
CCTGCTAGGTCAATGGTCGGCTAAAGCAGCTCGC	2.91	2.29	0.0582	1.14	-0.355	2.95	3.48	4.34	1.27	3.38	4.15	4	-0.289	-0.553	1.3	0.918	-0.868	1.47	0.0604	3.73
CCTACTGGGCCAAAGGGCATTGATTCCAATGCTC	0.0219	0.199	-0.482	0.36	-1.02	4.61	10.3	9.18	8.24	9.29	4.36	5.09	0.51	-0.625	1.09	0.249	-0.593	0.757	-0.681	1.59
CGAACTAGGTCATTCAGGACAGTGAATACATTGA	4.37	2.73	0.67	2.11	0.253	4.49	7.24	6	3.42	5.66	8.1	7.91	2.05	1.68	1.19	2.04	1.68	2.17	0.688	3.61
CGTCAAAGTTCAACTAAGGTAATGTAAAGCACGC	7.02	6.36	3.99	4.15	2.17	5.15	5	5.65	2.56	4.42	0.526	2.28	0.986	1.3	3.39	5.58	3.59	4.17	1.99	5.18
TCTAGCAGGTCAGAGGGTCACTCAAGAGGTACGG	4.13	3.26	0.192	2.87	-0.436	4.54	4.39	5.27	3.71	5.21	2.58	3.84	0.285	-0.567	3.57	3.55	-0.129	5.12	0.365	4.07
TCATATAGGTAACACAGGTGAAAGTCGGCATCTA	1.43	1.43	0.437	1.22	0.437	2.4	2.36	3.3	4.15	3.83	4.65	4.09	0.968	1.6	1.38	1.15	0.735	1.5	1.19	1
